Screening results (PubChem)
CRFR2-BP antag: antagonists of CRF-binding protein/CRF-R2 receptor complex | 350,000 tested, 0.59% active | AID 588475 | HEK293 CRF-R2/CRF-BP, CRF-induced calcium fluorescence | inhibition, % at 11.8 µM;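 active = inhibition of the ligand-induced calcium signal above about 50% at the single tested concentration, limit read from the data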
TMEM16A act: activates or potentiates the mouse TMEM16A chloride channel. 340,000 tested, 0.3% active. HEK293 TMEM16A/YFP-H148Q/I152L, iodide quench fluorescence; hits give low values. B-score at 10 µM. AID 623877;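 active = fluorescence-ratio B-score plate-corrected deviation score at least 3 library SD below zero, with starting fluorescence score within 5 deviations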;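 also: channel opened by trigger with iodide after compound preincubation; score built on the fluorescence ratio of max minus min over baseline; more negative score means more quench and so TMEM16A activation or potentiation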
Target sequence (Q8BHY3 whole entry, looked up): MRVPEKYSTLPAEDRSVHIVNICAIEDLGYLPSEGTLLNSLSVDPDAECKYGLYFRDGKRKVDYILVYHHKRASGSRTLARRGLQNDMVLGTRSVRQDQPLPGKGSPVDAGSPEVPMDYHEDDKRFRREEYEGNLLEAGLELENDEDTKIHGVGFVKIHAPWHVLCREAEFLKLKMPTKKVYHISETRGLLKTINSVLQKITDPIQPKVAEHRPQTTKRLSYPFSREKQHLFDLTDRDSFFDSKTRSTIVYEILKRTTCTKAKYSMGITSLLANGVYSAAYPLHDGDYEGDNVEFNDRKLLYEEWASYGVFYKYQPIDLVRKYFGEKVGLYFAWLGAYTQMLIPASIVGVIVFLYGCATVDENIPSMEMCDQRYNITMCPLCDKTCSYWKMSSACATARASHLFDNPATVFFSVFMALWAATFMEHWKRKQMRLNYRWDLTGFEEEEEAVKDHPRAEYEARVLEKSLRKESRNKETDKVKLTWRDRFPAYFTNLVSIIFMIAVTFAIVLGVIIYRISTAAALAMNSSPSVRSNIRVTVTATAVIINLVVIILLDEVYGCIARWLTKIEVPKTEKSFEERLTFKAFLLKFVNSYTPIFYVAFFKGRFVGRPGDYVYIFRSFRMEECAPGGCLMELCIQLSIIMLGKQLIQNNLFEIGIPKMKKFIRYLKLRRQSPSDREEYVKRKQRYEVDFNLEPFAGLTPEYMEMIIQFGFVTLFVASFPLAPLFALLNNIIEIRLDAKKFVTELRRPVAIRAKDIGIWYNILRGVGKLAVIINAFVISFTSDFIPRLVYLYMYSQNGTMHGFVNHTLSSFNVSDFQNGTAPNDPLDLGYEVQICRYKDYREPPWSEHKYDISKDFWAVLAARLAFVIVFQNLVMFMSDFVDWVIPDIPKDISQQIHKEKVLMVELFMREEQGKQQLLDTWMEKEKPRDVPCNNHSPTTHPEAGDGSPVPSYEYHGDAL
CRFBP-R2 agonist: CRF-BP/CRF-R2 complex agonism. AID 588473. activation, % at 13.2 µM. HEK293 CRF-R2/CRF-BP, calcium dye fluorescence (FLIPR); percent of saturating CRF peptide response. 350,000 tested, 0.46% active;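 active = activation of at least 50%, plus an integration ratio under a set limit after plate pattern correction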
NR3A LBD binder: modulators (binders) of human NR3A ligand-binding domain; NR3A LBD differential scanning fluorimetry, Tm shift; 0% = protein alone, 100% = glycine-bound protein; Tm shift relative to glycine control, % at 25 µM; 340,000 tested, 2.5% active;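 active = melting temperature shift of at least 10% of the positive control shift, at one fixed dose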
MPTP block: blocks calcium-induced mitochondrial swelling; isolated mouse mitochondria, Ca2+ swelling absorbance, 30 min; inhibition, % at 10 µM; 360,000 tested, 1.4% active;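 active = inhibition of 50% or more, scaled per plate between neutral and stimulator controls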
ANO1 block: inhibitors of mouse TMEM16A calcium-activated chloride channel. Q8BHY3. HEK293 TMEM16A/YFP iodide influx fluorescence, ionomycin. normalized B-score (activity score, 25-100; higher = stronger inhibition) at 10 µM. 310,000 tested, 1.2% active. AID 588511;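 active = ratio plate-corrected score three or more library SD toward inhibition, starting fluorescence score within five deviations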;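 also: score derived from kinetic fluorescence span divided by baseline fluorescence per well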
MPTP counter: Rhodamine 123 counter-screen of mitochondrial pore hits; 5,000 tested, 78% active; AID 624504; inhibition, % at 10 µM; shares compounds with MPTP block; isolated mitochondria, membrane potential, Rhodamine 123 fluorescence; in the data active = inhibition above about 22%
MPTP abs DR: MPTP inhibition, dose response swelling confirmation; isolated mitochondria swelling, absorbance; 780 tested, 58% active; shares compounds with MPTP block; IC50, µM; in the data active = IC50 below about 20 µM
MPTP cs DR: counter-screen for mitochondrial permeability transition pore inhibitors, dose response; 780 tested, 49% active; AID 651564; IC50, µM; shares compounds with MPTP block; isolated mitochondria counterscreen, fluorescence read-out; in the data active = IC50 below about 80 µM
Large screens that a line does not name were inactive (follow-up assays come after a bar, where shown); ! = not active in a repeat. This is a sample that favours compounds with a hit; in the whole collection about 5.1% have one here.

Cc1ccc(NC(=O)CSc2ccccc2NC(=O)c2cccc(Cl)c2)cc1Cl	MPTP block 80.1 | MPTP counter inactive | MPTP abs DR inactive | MPTP cs DR 6.32
O=C1CC(c2ccccc2)(c2ccccc2)c2ccccc21	none (no result: ANO1 block)
Oc1ccc(/C=N/Nc2ccnc3cc(Cl)ccc23)c(O)c1	NR3A LBD binder 27.4, MPTP block 58.4 | MPTP counter 59.3
C(=C\n1nnc2ccccc21)/c1ccccn1	none
CC(C)N=c1scc(-c2ccco2)n1/N=C/c1ccc(O)c(O)c1	MPTP block 63, ANO1 block 100 | MPTP counter 42
Cc1nc2cc(NC(=O)Nc3ccc(Br)cc3)ccc2o1	NR3A LBD binder 34, MPTP block 82 | MPTP counter 83
Cc1c(Cl)cccc1NC(=S)NCCc1ccc(C(F)(F)F)cc1	MPTP block 98 | MPTP counter 96
CN1CCN(CCCN2c3ccccc3Sc3ccc(C(F)(F)F)cc32)CC1	MPTP block 90.8! | MPTP counter inactive | MPTP abs DR 4.21 | MPTP cs DR inactive
O=S(=O)(c1ccc(F)c(F)c1F)N1CCN(c2ncnc3sccc23)CC1	MPTP block 68 (no result: ANO1 block) | MPTP counter 87
CC(=O)C1=C(O)C(=O)N(c2cc(C(C)(C)C)on2)C1c1ccc(Br)cc1 (stereo unspecified)	none
O=C(O)c1ccccc1Nc1ccccc1	none
COc1ccc(Cl)cc1NC(=O)c1cccc([N+](=O)[O-])c1O	CRFR2-BP antag 83, MPTP block 85 (no result: ANO1 block) | MPTP counter 96
C=CCC[C@H](Cc1ccc(F)cc1)C(=O)OC[C@@H](Cc1c[nH]c2ccccc12)NC(=O)[C@@H](CC=C)CC(=O)N[C@H](CO)Cc1ccccc1	none (no result: ANO1 block)
O=C(CN1C(=O)S/C(=C/c2ccccn2)C1=O)N1CCOCC1	none
COc1ccccc1NC(=O)c1c(Nc2ccccc2C)sc(C(=O)Nc2cccc(Cl)c2)c1N	NR3A LBD binder 31, MPTP block 87 | MPTP counter 51
Cn1cc([C@]2(O)C(=O)Nc3cccc(Cl)c32)c2ccccc21	none (no result: CRFR2-BP antag, TMEM16A act, CRFBP-R2 agonist, NR3A LBD binder, ANO1 block)
Cc1ccc(S(=O)(=O)Nc2nc3ccccc3s2)cc1	none
CN1CCN(c2ccc(NC(=O)c3cccc(OCc4ccccc4)c3)cc2)CC1	MPTP block 107.0 | MPTP counter inactive | MPTP abs DR 6.58 | MPTP cs DR inactive
Cc1ccc(Nc2cc(C)nc(NCc3ccccc3)n2)cc1	MPTP block 55.8 | MPTP counter 45.3
CC(Oc1ccc(Cl)cc1Cl)C(=O)NNC(=O)c1ccncc1 (stereo unspecified)	none
O=C(Nc1ccccc1)Nc1nc(-c2ccccc2)cs1	NR3A LBD binder 22.9, MPTP block 84.8 | MPTP counter 80.0
CCC1(C)Cc2c(sc(NC(=S)NC(=O)c3ccccc3)c2C#N)CO1 (stereo unspecified)	NR3A LBD binder 22, MPTP block 83 | MPTP counter inactive | MPTP abs DR inactive | MPTP cs DR 4.5
Cc1ccccc1NC(=O)NCCCCc1ccccc1	none
CCN(CC)CCNC(=O)c1cc2c(-c3ccc(Cl)cc3)nn(C)c2s1	MPTP block 86 | MPTP counter inactive
COC(=O)c1ccc(NC(=O)CCN2CCN(CCC(=O)Nc3ccc(C(=O)OC)cc3)CC2)cc1	none
Cc1ccc(SCCC(=O)Nc2ccc(Br)c(C)c2)cc1	MPTP block 86 | MPTP counter 92
CCN1CCc2c(sc(NC(=O)Nc3ccc(Cl)c(Cl)c3)c2C(N)=O)C1	CRFBP-R2 agonist 239, NR3A LBD binder 18, MPTP block 55 | MPTP counter 51
O=C(CNC(=O)c1ccc(Cl)cc1Cl)OC1CCCCC1=O (stereo unspecified)	none (no result: ANO1 block)
COc1ccc(C2(C)C(C#N)C(=O)NC(=O)C2C#N)cc1 (stereo unspecified)	none (no result: ANO1 block)
CC(C)(C)c1ccc(Cn2c(=N)n(CC(O)c3ccco3)c3ccccc32)cc1 (stereo unspecified)	MPTP block 56.0 | MPTP counter 21.5
CCc1ccccc1N(C(C)=O)c1nc(CN=C=S)cs1	none
O=c1c2c(nc3c(-c4cccc(Br)c4)c[nH]n13)CCCC2	MPTP block 58 | MPTP counter 73
Cn1cc(/C=N/NC(=O)c2ccccc2O)c2ccccc21	none
CCCCCCc1cc2cc(C(=O)OCC)c(=O)oc2cc1O	MPTP block 93 | MPTP counter 87
Cc1cccn2c(=S)[nH]nc12	none (no result: ANO1 block)
CCCCCCc1cc2cc(C(=O)NC)c(=N)oc2cc1O	CRFBP-R2 agonist 286, MPTP block 96 | MPTP counter 91
CC(C)(C)c1cc(-c2ccccc2)n[nH]1	none
COc1ccc(OCC(=O)NCCc2c[nH]c3ccccc23)cc1	none
CN(Cc1ccccc1)CC(O)COc1ccc(CNCc2ccc(Cl)s2)cc1 (stereo unspecified)	MPTP block 91 | MPTP counter inactive | MPTP abs DR 8 | MPTP cs DR 36
CCOC(=O)N1CCC(N(CCOC)C(=O)Nc2ccc(Cl)cc2)CC1	MPTP block 63.6 | MPTP counter 77.0
Cc1ccc(C(=O)Nc2ccc(CN3CCCCC3)cc2)c(C)c1	none
O=C(CN1C(=O)NC(Cc2c[nH]c3ccccc23)C1=O)NCCc1ccccc1 (stereo unspecified)	none
N#CC[C@H](c1ccccc1)N1CCN(Cc2ccccc2)CCC1=O	none
CCCCCn1c(N)c(-c2nc3ccccc3s2)c2c([N+](=O)[O-])nn(C)c(=O)c21	MPTP block 103.7 | MPTP counter inactive | MPTP abs DR inactive | MPTP cs DR <2.5
Oc1ccccc1C1=NCCNC(C(F)(F)C(F)F)=C1	none
Cn1cccc1/C=N/n1c(-c2ccc(Cl)cc2)n[nH]c1=S	none
CC(C)c1ccc(S(=O)(=O)Nc2ccc(SC(F)F)cc2)cc1	NR3A LBD binder 13, MPTP block 72 | MPTP counter 83
Clc1ccc(NNc2ccnc3cc(Cl)ccc23)cc1	none
O=C(Nc1cccc(C(F)(F)F)c1)Nc1ccc(N2CCCC2)c(S(=O)(=O)Nc2ccccc2Cl)c1	NR3A LBD binder 30.1, MPTP block 93.9 | MPTP counter 40.9
O=C(Nc1ccc(Cl)c(Cl)c1)C1C2C=CC3(O2)C1C(=O)N(CCN1CCCCC1)C3C(=O)NC1CCCCC1 (stereo unspecified)	none
COc1ccccc1NS(=O)(=O)c1cccc(NC(=O)Nc2ccc(Cl)cc2)c1	NR3A LBD binder 18, MPTP block 83 | MPTP counter 72
Cc1ccccc1OCCCSc1nc2ccccc2[nH]1	MPTP block 68 | MPTP counter 99
COc1cccc(CC(CC(=O)O)C(=O)Nc2cc(C)ccc2C)c1 (stereo unspecified)	none
COc1ccc(Nc2cc(C)nc(NCc3ccccc3)n2)cc1	MPTP block 57.1 | MPTP counter 46.8
CCCCn1c(N)c(-c2nc3ccccc3o2)c2c([N+](=O)[O-])nn(C)c(=O)c21	none
